In ChEMBL document CHEMBL4513216, “Probing the Open Global Health Chemical Diversity Library for Multistage-Active Starting Points for Next-Generation Antimalarials” (ACS Infect Dis, 2020):
About 2,100 (3.2%) of roughly 65,000 compounds showed an effect of 50% or more. The median lay at about -52%. Only a selection was taken, and strong results are over-represented in it overall.

System: Plasmodium falciparum
Experiment: Screen against P. falciparum Asexual Blood Stage (ABS), at 5uM
Type: functional, Dd2
Conditions: tested at 5 uM

**Q.** With `CC(C)=CCN1C[C@@H]2CC[C@H]1CN(S(=O)(=O)c1cccnc1)C2` as the compound, how does the INHIBITION read?
**A.** -10.7%

**Q.** Which INHIBITION does the source give for `COCCNC(=O)[C@H]1C[C@@H]2CCN(Cc3ccncc3)C[C@H]2O1` here?
**A.** -49.6%

**Q.** For `Cc1ccc(C(C)NCCc2nccn2Cc2ccccc2)o1` (stereo unspecified), which INHIBITION is on record?
**A.** 80.7%

**Q.** For `Cc1cc(CNC(C)Cn2cncn2)ccc1Br` (stereo unspecified), which INHIBITION is on record?
**A.** -29.8%

**Q.** For `O=C(N[C@H]1COC[C@@H]1N1CCCC1)c1csc(Cc2ccccc2)n1`, which INHIBITION is on record?
**A.** -21.2%

**Q.** How did the INHIBITION turn out when `COCCN1C[C@@H](C)[C@@]2(COCCN(C(=O)c3ccno3)C2)C1` was run?
**A.** -103%

**Q.** With `CN(C)Cc1cncc2c1CCN(Cc1cnn(C)c1)C2` as the compound, how does the INHIBITION read?
**A.** -86.8%

**Q.** `CC[C@H]1CN2CC[C@H]1C[C@@H]2CNC(=O)c1ccco1` was tested. Which INHIBITION did it give?
**A.** -29.4%

**Q.** With `COc1cc(CNCC(C)O)cc(Cl)c1OCc1ccc(C)cc1` (stereo unspecified) as the compound, how does the INHIBITION read?
**A.** 73.9%

**Q.** `CS(=O)(=O)NC[C@H]1OC[C@@H]2CN(Cc3cccnc3)CC[C@@H]21` was tested. Which INHIBITION did it give?
**A.** -58.6%

**Q.** Which INHIBITION does the source give for `c1cncc(CN2CCCC3(COCCN(c4nccs4)C3)C2)c1` (stereo unspecified) here?
**A.** 10.9%

**Q.** For `CCN(CCc1ccccc1)Cn1nc(C)c2c(C)onc2c1=O`, which INHIBITION is on record?
**A.** -13.3%

**Q.** How did the INHIBITION turn out when `COCc1cncc2c1CCN(Cc1cccnc1)C2` was run?
**A.** -107%

**Q.** How did the INHIBITION turn out when `O=C(C1CC1)N1CCC2(CC1)OCCO2` was run?
**A.** -77.4%

**Q.** With `CCOCCCn1c(NC(=O)c2cc(C)on2)nc2ccccc21` as the compound, how does the INHIBITION read?
**A.** 71.5%

**Q.** How did the INHIBITION turn out when `CC(NCC1CCN(CCO)CC1)c1ccc(F)c(Cl)c1` (stereo unspecified) was run?
**A.** 84.1%

**Q.** With `COc1ncccc1CN1C[C@@H]2CN(c3ncccn3)C[C@@H]2C1` as the compound, how does the INHIBITION read?
**A.** 5.48%

**Q.** For `COc1cccc(C2SCC(=O)Nc3ccsc32)c1` (stereo unspecified), which INHIBITION is on record?
**A.** -108%

**Q.** With `CC(C)C(=O)N1C[C@H]2CCCN[C@H]2C1` as the compound, how does the INHIBITION read?
**A.** 28.1%

**Q.** For `O=C1[C@@H]2CCN(C3CCC3)C[C@@H]2OCCN1Cc1ccncc1`, which INHIBITION is on record?
**A.** -35.3%

**Q.** For `Fc1ccc2c(c1)C1(CCNCC1)CC2NC1CC1` (stereo unspecified), which INHIBITION is on record?
**A.** 83%

**Q.** `COc1cccc(Nc2nc(N3CCCC3)nc3c2CNCC3)c1` was tested. Which INHIBITION did it give?
**A.** 85.7%

**Q.** Which INHIBITION does the source give for `O=C(NCC1CC1)C1CCC2(CCNCC2)C1` (stereo unspecified) here?
**A.** -31.3%

**Q.** `Cc1nc(CO[C@@H]2CN(Cc3ccccn3)[C@@H]3COC[C@@H]32)cs1` was tested. Which INHIBITION did it give?
**A.** -6.87%

**Q.** For `CC(C)c1nccc([C@@H]2C[C@@H]3CCN(Cc4ccco4)C[C@H]3O2)n1`, which INHIBITION is on record?
**A.** -12.5%

**Q.** Which INHIBITION does the source give for `O=C(c1cc2cc(F)ccc2[nH]1)N1CCC(Nc2ccc(F)cc2)CC1` here?
**A.** -1.01%

**Q.** Which INHIBITION does the source give for `Cc1noc(C)c1CN1CCOC2(CCCN(c3nncs3)C2)C1` (stereo unspecified) here?
**A.** -103%

**Q.** For `O=C1[C@H]2CN(Cc3nccs3)C[C@H]2CN1c1cncnc1`, which INHIBITION is on record?
**A.** -64.4%

**Q.** For `Cc1ncsc1CN1C[C@@H](OCc2ccncc2)[C@H]2OCCC[C@H]21`, which INHIBITION is on record?
**A.** -190%

**Q.** Which INHIBITION does the source give for `CO[C@H]1CCN(C(=O)Cc2ccsc2)[C@@H]2CN(CC3CC3)C[C@H]12` here?
**A.** 19.6%

**Q.** How did the INHIBITION turn out when `CNC(=O)CN1CCOCC12CCN(Cc1ccncc1)CC2` was run?
**A.** -20.5%

**Q.** How did the INHIBITION turn out when `CC(C)C[C@H](N)COc1cccc(F)c1Oc1cccc(Cl)c1` was run?
**A.** 85.5%

**Q.** How did the INHIBITION turn out when `Cc1noc(C)c1C(=O)N1CCC2(CC1)c1nc[nH]c1CCN2C` was run?
**A.** -42.4%

**Q.** For `CC[C@H]1CN2CC[C@H]1C[C@@H]2CNCc1ccc2c(c1)OCO2`, which INHIBITION is on record?
**A.** 60.9%

**Q.** How did the INHIBITION turn out when `COCCN1CCN(c2cc(OC)ncn2)Cc2ccc(C)nc21` was run?
**A.** -102%

**Q.** Which INHIBITION does the source give for `COc1ccnc(CN2CCCC(CCc3ccc(F)cc3)C2)c1OC` (stereo unspecified) here?
**A.** 88.9%

**Q.** For `c1ccc(CO[C@@H]2CC[C@H]3[C@H]2OCCN3Cc2ccsc2)nc1`, which INHIBITION is on record?
**A.** -80.3%

**Q.** `Cc1cc(CN(C)C(=O)CN2CCCC2=O)no1` was tested. Which INHIBITION did it give?
**A.** -32.3%

**Q.** With `CCCOc1ccccc1C(N)CC(C)C` (stereo unspecified) as the compound, how does the INHIBITION read?
**A.** 75.1%

**Q.** Which INHIBITION does the source give for `Cc1cc(N2CCN3CCCCC3C2)n2nc(C)c(C)c2n1` (stereo unspecified) here?
**A.** -76.1%

**Q.** `CC(C)=CCN1C(=O)[C@@H]2CC[C@H]1CN(Cc1cccnc1N)C2` was tested. Which INHIBITION did it give?
**A.** -11.1%

**Q.** Which INHIBITION does the source give for `c1ccc(CN2C[C@@H]3OCCN(CC4CCCO4)[C@@H]3C2)nc1` (stereo partly specified) here?
**A.** -0.326%

**Q.** Which INHIBITION does the source give for `Cc1csc([C@@H]2C[C@@H]3CCN(Cc4cc(C)on4)C[C@H]3O2)n1` here?
**A.** -19.3%

**Q.** `O=C(Nc1cccc(F)c1)N1CCC(CO)(Nc2ccccc2)CC1` was tested. Which INHIBITION did it give?
**A.** -35.15%

**Q.** How did the INHIBITION turn out when `Fc1cnc(N2CCCC3(CCN(Cc4ccoc4)C3)C2)nc1` (stereo unspecified) was run?
**A.** 73.7%

**Q.** `Cc1ccc(C(CCNCCCN(C)C)C2CCOC(C)(C)C2)cc1` (stereo unspecified) was tested. Which INHIBITION did it give?
**A.** 83.6%

**Q.** `c1csc(CN2C[C@@H]3COC[C@]3(COCc3ccncc3)C2)c1` was tested. Which INHIBITION did it give?
**A.** -42.6%

**Q.** `CCc1ccc(OCC(=O)N2CCN(CC)CC2)cc1` was tested. Which INHIBITION did it give?
**A.** -123%

**Q.** For `Cc1ccc([C@]2(O)CC[C@H]3CN(Cc4cccnc4)C[C@H]32)nc1`, which INHIBITION is on record?
**A.** -61.7%

**Q.** With `CN1CC[C@H](N(Cc2ccccc2)CC2CC2)C[C@H](O)C1` as the compound, how does the INHIBITION read?
**A.** 80.8%

**Q.** With `Cc1noc(C)c1CN1C[C@@H]2C[C@H](C(=O)NCC3CC3)N(C)[C@@H]2C1` as the compound, how does the INHIBITION read?
**A.** -8.05%
